From PubChem BioAssay (NCATS) come the findings set out here.

Test [1] in a line: qHTS to identify inhibitors of the type 1 interferon - major histocompatibility complex class I in skeletal muscle: primary screen against the NCATS Mechanism Interrogation Plate v5.0 (MIPE) Libary (AID 1347411). Also: nearly all actives have a fitted effect of over 65% in size. Also: potency is read from the fitted curve at half-maximal effect. The procedure, abridged: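 Cells were genome-edited human myoblasts carrying a HiBit tag on endogenous HLA-B. They were treated with IFN-beta (4.0 ng/ml) and titrated compounds (top 46 uM) for 24 hrs before lytic HiBiT detection.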

Test [2] is described as follows: Primary qHTS for inhibitors of nuclear receptor binding SET domain protein 2 (NSD2) in an isogenic RCH-ACV NSD2 p.E1099K mutant (9B) (AID 1645876). Also: nearly all actives have a fitted effect of over 70% in size. Also: potency is read from the fitted curve at half-maximal effect. A general note: qHTS replaces the single test concentration by a dilution series.
Test [3] can be described thus: Primary qHTS for inhibitors of nuclear receptor binding SET domain protein 2 (NSD2) in an RCH-ACV wild type WT cells (2C) (AID 1645877). Also: nearly all actives have a fitted effect of over 70% in size. Also: potency is read from the fitted curve at half-maximal effect.
In test [4] the target is Glutathione peroxidase 1 (Homo sapiens) (UniProt P07203). The test is described as follows: Primary qHTS Assay for Inhibitors of Recombinant Selenoprotein Glutathione Peroxidase 1 (GPX1) (AID 1845191). Also: nearly all actives have a fitted effect of over 65% in size. Also: potency is read from the fitted curve at half-maximal effect. The procedure, abridged: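 GR-coupled assay: compounds preincubated 30 min at room temperature with GPX1, then reaction started with CHP; final 10 nM GPX1, 1 mM GSH, 0.5 mM CHP, 0.5 mM NADPH, 100 nM GR, 0.01% BSA, pH 7.5 Tris buffer. NADPH fluorescence (340/450 nm) read at 0 and 15 min.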

A short description of test [5]: qHTS drug screen for cell cycle checkpoint inhibitors in PARPi-resistant BRCA-mutant ovarian cancer cell lines. (AID 1963452; calls by dose curve; also: potency is read from the fitted curve at half-maximal effect). As to conditions: PEO1/OlaR viability, CellTiter-Glo luminescence, 96 h; for Z-AUC: stronger effect = lower value. The procedure, abridged:
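PEO1, PEO4 and PEO1/OlaR ovarian cancer cells, 600 per well, exposed 96 h at 37C to a dilution series. Viability read by CellTiter-Glo luminescence, normalized to DMSO and empty wells; activity summarized as Z-AUC.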

The target in test [6] is Luciferin 4-monooxygenase (Photinus pyralis) (UniProt P08659). The test is described as follows: Biochemical firefly luciferase enzyme assay for NPC (AID 624030).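 Also: purified P. pyralis luciferase at 10 nM with luciferin and ATP substrate; series mostly up to about 59 µM; 0% = DMSO and -100% = full luciferase inhibition by PTC124 control; nearly all actives have a fitted effect of over 70% in size.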 The essentials:
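Purified P. pyralis luciferase at 10 nM in 50 mM Tris Acetate (final), luminescence read within 5 minutes of enzyme addition to compounds. Activity normalised to PTC124 versus DMSO; concentration-response curves classed by r2, magnitude and activity.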

Test [7] deals with Phospholipid hydroperoxide glutathione peroxidase GPX4 (Homo sapiens) (UniProt P36969). The test is described as follows: Primary qHTS Assay for Inhibitors of Recombinant Selenoprotein Glutathione Peroxidase 4 (GPX4) (AID 1845192). Also: nearly all actives have a fitted effect of over 65% in size. Also: potency is read from the fitted curve at half-maximal effect. As to conditions: outcome: dose series up to 50 µM unless noted. The procedure, abridged:
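GR-coupled assay: recombinant GPX4 preincubated 30 min with compound at room temperature; final 200 nM GPX4, 1 mM GSH, 0.5 mM cumene hydroperoxide, 0.5 mM NADPH, 100 nM GR, 0.01% BSA, pH 7.5 Tris. NADPH fluorescence (340/450 nm) read at 0 and 15 min.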

The mark [8] stands for this setting: measured here: PEO1 parental Z-AUC.

Molecules are shown by their SMILES. Several values for one entry are separate records, joined by “and”; a condition that tells them apart may be missing. Equal entries are not always repeated. Inconclusive results are not listed. Activity calls are given as the source filed them. Unless noted, calls follow the shape of the dose curve; as a rule, active = well fitted curve in the direction sought with a large enough effect; inconclusive = small, poorly fitted or top-dose-only effect, or another doubt; inactive = no such curve, though single readings can be large; an effect the other way counts as inactive or inconclusive.

Chain of Glutathione peroxidase 1 (Homo sapiens) (P07203 whole entry, looked up): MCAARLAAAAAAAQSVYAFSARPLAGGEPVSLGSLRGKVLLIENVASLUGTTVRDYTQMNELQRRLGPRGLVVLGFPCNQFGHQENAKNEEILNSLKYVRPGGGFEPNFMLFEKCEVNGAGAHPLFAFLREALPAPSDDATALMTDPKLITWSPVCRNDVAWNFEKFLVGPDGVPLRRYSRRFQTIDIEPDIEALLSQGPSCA
Chain of Phospholipid hydroperoxide glutathione peroxidase GPX4 (Homo sapiens) (P36969 whole entry, looked up): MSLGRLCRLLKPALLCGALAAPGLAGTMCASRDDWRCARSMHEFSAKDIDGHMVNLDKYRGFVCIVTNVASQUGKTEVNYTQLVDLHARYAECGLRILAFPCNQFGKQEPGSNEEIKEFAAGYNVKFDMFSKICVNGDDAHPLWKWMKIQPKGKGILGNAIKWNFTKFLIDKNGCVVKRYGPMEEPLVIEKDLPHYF
Chain of Luciferin 4-monooxygenase (Photinus pyralis) (P08659 whole entry, looked up): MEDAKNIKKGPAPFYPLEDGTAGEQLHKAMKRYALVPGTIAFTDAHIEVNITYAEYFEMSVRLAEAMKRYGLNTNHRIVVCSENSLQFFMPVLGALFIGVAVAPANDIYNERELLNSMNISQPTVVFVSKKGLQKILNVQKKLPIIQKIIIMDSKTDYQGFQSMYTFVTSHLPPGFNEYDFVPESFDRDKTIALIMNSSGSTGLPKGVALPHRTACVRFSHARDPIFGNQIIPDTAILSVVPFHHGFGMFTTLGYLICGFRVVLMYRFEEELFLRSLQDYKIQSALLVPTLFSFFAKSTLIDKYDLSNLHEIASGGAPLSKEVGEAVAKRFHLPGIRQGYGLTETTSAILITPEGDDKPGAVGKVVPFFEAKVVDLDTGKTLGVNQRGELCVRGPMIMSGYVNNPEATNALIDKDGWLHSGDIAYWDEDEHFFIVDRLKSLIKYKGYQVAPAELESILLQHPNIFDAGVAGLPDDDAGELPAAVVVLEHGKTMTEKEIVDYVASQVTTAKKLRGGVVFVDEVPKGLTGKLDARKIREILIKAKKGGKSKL

With `O=C1NC(=O)/C(=C\c2ccc(-c3ccc(F)cc3)o2)S1`, the Potency entry in test [1], in test [2], in test [3] and in test [4] was “inactive” each time. Besides, the figures for the Z-AUC in test [5], in test [5] (setting [8]) and in test [5] (measured here: PEO4 Z-AUC) were 0.0775 (inactive), 0.696 and 0.899, respectively.
For `Cc1c(-c2c(-c3ccc(F)o3)sc3ncnc(O[C@@H](Cc4ccccc4OCc4ccnn4CC(F)(F)F)C(=O)O)c23)ccc(OCCN2CCN(C)CC2)c1Cl`, the Potency entry in test [1] and in test [4] was “inactive” throughout. Also, the Potency in test [2] is 662 nM (active); in test [3], 166 nM (active). The Z-AUC is 0.0867 (inactive) in test [5], 0.964 in test [5] (setting [8]) and 1 in test [5] (measured here: PEO4 Z-AUC).
For the molecule `CC[C@@]1(O)C(=O)OCc2c1cc1n(c2=O)Cc2c-1nc1cc(F)c(C)c3c1c2[C@@H](N)CC3`, the Potency in test [1] was 165 nM (active); in test [2], 3.3 nM (active); in test [3] it was 2.6 nM (active); in test [4], 14500 nM (active); in test [5], 8.7 nM (active). In addition, the Z-AUC is -3.81 in test [5] (setting [8]) and -2.97 in test [5] (measured here: PEO4 Z-AUC).
On to `Nc1nc(F)nc2c1ncn2[C@@H]1O[C@H](COP(=O)(O)O)[C@@H](O)[C@@H]1O`, for which the Potency entry in test [6], in test [1], in test [4] and in test [7] was “inactive” in each case. Besides, the Potency in test [2] and in test [3] was 1860 nM (active) throughout. In addition, the Z-AUC in test [5] is -1.15 (inactive) and -1.44 (inactive); in test [5] (setting [8]), -1.36 and -1.18; in test [5] (measured here: PEO4 Z-AUC) it was -0.49 and -0.861.
Take `Cc1ccc(S(=O)(=O)Nc2cc(-c3ccc(C#N)s3)ccc2C)cc1`: the Potency result in test [1] and in test [7] was “inactive” throughout. Moreover, the figures for the Potency in test [2] and in test [3] were 46.8 nM (active) and 41.7 nM (active), respectively. For the same molecule, the Z-AUC in test [5] was -2.2 (inactive); in test [5] (setting [8]), -2.3; in test [5] (measured here: PEO4 Z-AUC), -2.13.
`C=C1CCC[C@]2(C)C=C3OC(=O)C(C)=C3C[C@@H]12`: the Potency result in test [1], in test [2], in test [3], in test [4] and in test [7] was “inactive” each time. The figures for the Z-AUC in test [5], in test [5] (setting [8]) and in test [5] (measured here: PEO4 Z-AUC) were 0.206 (inactive), -0.068 and -0.0438, respectively.
As to `Cc1ccc(NS(=O)(=O)c2cccc(C#N)c2)c2[nH]cc(C#N)c12`, the Potency entry in test [1] and in test [7] was “inactive” in each case. Further, the Potency in test [2] is 372 nM (active); in test [3], 417 nM (active).
For the molecule `O=C1CC(c2c[nH]c3ccc(F)cc23)C(=O)N1` (stereo unspecified), the Potency result in test [1], in test [2], in test [3], in test [4] and in test [7] was “inactive” throughout. In addition, the Z-AUC in test [5] is 0.488 (inactive); in test [5] (setting [8]), 0.554; in test [5] (measured here: PEO4 Z-AUC), 0.655.
In the case of `CCC(C)CNCC(=O)N1CCc2sccc2C1c1cccc(C)n1` (stereo unspecified), the Potency entry in test [1], in test [2], in test [3] and in test [7] was “inactive” throughout. Further, the Z-AUC in test [5] is -0.668 (inactive); in test [5] (setting [8]) it was -0.627; in test [5] (measured here: PEO4 Z-AUC), -0.749.
Turning to `O=c1oc2c(C3OCCCO3)c(O)ccc2c2c1CNCC2`, the Potency result in test [1], in test [2] and in test [3] was “inactive” throughout. For the same molecule, the Potency in test [7] is 14300 nM (active). Besides, the Z-AUC in test [5] was 0.112 (inactive); in test [5] (setting [8]), -0.774; in test [5] (measured here: PEO4 Z-AUC), -0.202.
Take `CO[C@H]1/C=C/O[C@@]2(C)Oc3c(C)c(O)c4c(O)c(c5c(nc6cc(C)ccn65)c4c3C2=O)NC(=O)/C(C)=C\C=C\[C@H](C)[C@H](O)[C@@H](C)[C@@H](O)[C@@H](C)[C@H](OC(C)=O)[C@@H]1C`: the Potency entry in test [1] was “inactive”. Further, the Potency is 20900 nM (active) in test [2] and 23500 nM (active) in test [3]. Also, the figures for the Z-AUC in test [5], in test [5] (setting [8]) and in test [5] (measured here: PEO4 Z-AUC) were -0.712 (inactive), -1.19 and -1.09, respectively.
Regarding `O=C(O)CCCCN(CCc1ccccc1OCc1ccc(CCc2ccccc2)cc1)Cc1ccc(C(=O)O)cc1`, the Potency entry in test [1], in test [2], in test [3] and in test [4] was “inactive” in each case. In addition, the Z-AUC was 0.163 (inactive) in test [5], 0.492 in test [5] (setting [8]) and 0.773 in test [5] (measured here: PEO4 Z-AUC).
As for `Cc1ccc(-c2nc(N)nc3c2nnn3Cc2cccc(CO[C@H]3CCOC3)n2)o1`, the Potency entry in test [1], in test [2], in test [3] and in test [4] was “inactive” each time. Moreover, the results for the Z-AUC in test [5], in test [5] (setting [8]) and in test [5] (measured here: PEO4 Z-AUC) were -1.33 (inactive), -0.982 and -1.11, respectively.
